Reference: PubChem BioAssay (Tox21)
Inconclusive results are not listed. The source made the active and inactive calls. Unless noted, calls come from the whole dose curve.

Key:
[1] = qHTS assay to identify small molecule agonists of the sonic hedgehog signaling (Shh) pathway (AID 1259368);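 note: NIH/3T3-derived 3T3Gli1-Luc cells carrying a stable Gli1-driven firefly luciferase reporter; series mostly up to about 92 µM; nearly all actives have a fitted effect of over 15% in size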
In short: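 A Gli1 transcriptional response element controlled firefly luciferase in 3T3Gli1-Luc cells. Compounds and a positive control were added 4 hr after plating, and cells were incubated a further 24 hr at 37 C before luminescence detection.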

[2] = qHTS assay to identify small molecule antagonists of the sonic hedgehog signaling (Shh) pathway (AID 1259369); note: nearly all actives have a fitted effect of over 45% in size
In short: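 For antagonist detection, the reporter line received test compounds together with conditioned medium, incubated 24hr at 37 C, 5% CO2, then luminescence was recorded following 30min room-temperature luciferase reagent incubation.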

[3] = target: Estrogen receptor beta (Homo sapiens) (UniProt Q92731); test: qHTS assay to identify small molecule antagonists of the estrogen receptor beta (ER-beta) signaling pathway (AID 1259378; active = well fitted inhibition curve with a large enough effect in the signal ratio in the repeat runs, not every such curve was filed as active; the % refers to the signal ratio)
Sequence of Estrogen receptor beta (Homo sapiens) (Q92731 whole entry, looked up): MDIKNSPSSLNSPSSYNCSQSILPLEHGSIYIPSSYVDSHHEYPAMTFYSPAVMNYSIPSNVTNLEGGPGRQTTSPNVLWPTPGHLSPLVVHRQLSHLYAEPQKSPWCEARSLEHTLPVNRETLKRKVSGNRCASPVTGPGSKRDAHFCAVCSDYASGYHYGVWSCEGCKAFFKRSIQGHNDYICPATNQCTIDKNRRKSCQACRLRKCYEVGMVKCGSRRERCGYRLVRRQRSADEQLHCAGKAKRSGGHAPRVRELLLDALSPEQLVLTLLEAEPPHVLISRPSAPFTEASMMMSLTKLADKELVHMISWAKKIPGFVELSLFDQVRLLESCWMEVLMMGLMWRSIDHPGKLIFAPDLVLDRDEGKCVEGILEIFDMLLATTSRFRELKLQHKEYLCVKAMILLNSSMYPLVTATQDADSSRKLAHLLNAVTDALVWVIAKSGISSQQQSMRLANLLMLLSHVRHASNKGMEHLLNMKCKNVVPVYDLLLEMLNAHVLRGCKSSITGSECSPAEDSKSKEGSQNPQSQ
In short: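 ER-beta-UAS-bla HEK293T (GripTite) cells in 2% charcoal-stripped FBS medium were preincubated 6 hr at 37C, dosed with compound, then stimulated with 1 nM E2 (final) for 16 hr; beta-lactamase reporter read by B/G FRET fluorescence after 2 hr substrate loading.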

[4] = qHTS assay to identify small molecule agonists of the androgen receptor (AR) signaling pathway in the presence of an antagonist - cell viability counter screen (AID 1259379; active = well fitted curve in the direction sought with a large enough effect in the repeat runs; an effect the other way counts as inactive or inconclusive;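 note: MDA-kb2 human breast cancer cells carrying an MMTV luciferase reporter; series mostly up to about 92 µM; nearly all actives have a fitted effect of over 25% in size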)
In short: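 Seed MDA-kb2 at 3,000 cells/well; incubate 5 hr, 37C, 0% CO2. Add nilutamide to 3.0uM final, then pin compounds at 15 concentrations. Incubate 16 hr. Add CellTiter-Fluor at 15 hr, read fluorescence after 1 hr.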

[5] = qHTS assay to identify small molecule agonists of the estrogen receptor beta (ER-beta) signaling pathway - cell viability counter screen (AID 1259380; active = well fitted curve in the direction sought with a large enough effect in the repeat runs; an effect the other way counts as inactive or inconclusive; note: nearly all actives have a fitted effect of over 30% in size)
In short: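 CellTiter-Glo read, 30 min RT, same wells as bla assay; cells ER-beta-UAS-bla HEK293T; 16 hr compound, 37C; medium 2% charcoal-stripped FBS.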

[6] = target: Androgen receptor (Homo sapiens) (UniProt P10275); test: qHTS assay to identify small molecule agonists of the androgen receptor (AR) signaling pathway in the presence of an antagonist (AID 1259381); note: nearly all actives have a fitted effect of over 15% in size
Sequence of Androgen receptor (Homo sapiens) (P10275 whole entry, looked up): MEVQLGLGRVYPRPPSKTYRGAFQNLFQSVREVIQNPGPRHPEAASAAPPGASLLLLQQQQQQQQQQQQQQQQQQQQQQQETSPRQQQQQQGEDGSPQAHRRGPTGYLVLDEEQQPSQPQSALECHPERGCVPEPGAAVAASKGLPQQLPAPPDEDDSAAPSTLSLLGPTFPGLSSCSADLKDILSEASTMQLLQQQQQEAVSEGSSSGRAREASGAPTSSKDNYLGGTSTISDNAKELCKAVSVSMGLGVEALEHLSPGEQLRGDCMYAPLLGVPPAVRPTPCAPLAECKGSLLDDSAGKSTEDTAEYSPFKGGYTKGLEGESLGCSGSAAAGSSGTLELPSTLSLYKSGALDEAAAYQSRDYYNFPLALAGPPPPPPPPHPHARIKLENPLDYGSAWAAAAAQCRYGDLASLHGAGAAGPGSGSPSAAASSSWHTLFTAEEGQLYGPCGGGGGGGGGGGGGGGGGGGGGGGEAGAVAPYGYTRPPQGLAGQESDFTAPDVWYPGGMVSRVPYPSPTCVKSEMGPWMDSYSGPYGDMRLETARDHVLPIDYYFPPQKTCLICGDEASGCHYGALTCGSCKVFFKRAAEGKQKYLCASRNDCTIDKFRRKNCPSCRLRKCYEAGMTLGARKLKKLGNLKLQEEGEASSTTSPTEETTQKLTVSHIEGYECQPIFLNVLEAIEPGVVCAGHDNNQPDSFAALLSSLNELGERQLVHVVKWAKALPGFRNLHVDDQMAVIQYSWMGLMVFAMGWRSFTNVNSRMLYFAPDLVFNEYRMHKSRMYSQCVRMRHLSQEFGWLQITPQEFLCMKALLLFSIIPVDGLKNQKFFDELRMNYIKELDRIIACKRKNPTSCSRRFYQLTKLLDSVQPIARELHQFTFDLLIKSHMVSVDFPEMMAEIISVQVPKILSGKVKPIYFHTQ
In short: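 Test compounds at 15 concentrations were incubated for 16hr with MDA-kb2 reporter cells in presence of 3.0uM nilutamide (final). Signal: ONE-Glo luciferase luminescence.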

[7] = qHTS assay to identify small molecule antagonists of the estrogen receptor beta (ER-beta) signaling pathway - cell viability counter screen (AID 1259382; active = well fitted curve in the direction sought with a large enough effect in the repeat runs; an effect the other way counts as inactive or inconclusive; note: series mostly up to about 92 µM; nearly all actives have a fitted effect of over 55% in size)
In short: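 In this multiplexed counter screen, cells were seeded at 2,000 per well in medium with 2% charcoal-stripped FBS and incubated 6 hr before compound and 1nM final E2 were added. Sixteen hours later, ATP-based luminescence reported viability.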

[8] = qHTS assay to identify small molecule agonists or antagonists of the thyroid stimulating hormone receptor (TSHR) signaling pathway - wild type cell line counter screen (AID 1259384)
In short: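 Wild-type HEK293 cells were plated 18 h at 37 C/5% CO2, pin-dosed with compound plus Ro20-1724 medium, held 30 min at room temperature, then given cAMP-d2 and anti-cAMP-cryptate; fluorescence was read after 1 h. Fifteen concentrations, triplicate.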

[9] = target: Thyrotropin receptor (Homo sapiens) (UniProt P16473); test: qHTS assay to identify small molecule antagonists of the thyroid stimulating hormone receptor (TSHR) signaling pathway (AID 1259385); note: nearly all actives have a fitted effect of over 20% in size
Sequence of Thyrotropin receptor (Homo sapiens) (P16473 whole entry, looked up): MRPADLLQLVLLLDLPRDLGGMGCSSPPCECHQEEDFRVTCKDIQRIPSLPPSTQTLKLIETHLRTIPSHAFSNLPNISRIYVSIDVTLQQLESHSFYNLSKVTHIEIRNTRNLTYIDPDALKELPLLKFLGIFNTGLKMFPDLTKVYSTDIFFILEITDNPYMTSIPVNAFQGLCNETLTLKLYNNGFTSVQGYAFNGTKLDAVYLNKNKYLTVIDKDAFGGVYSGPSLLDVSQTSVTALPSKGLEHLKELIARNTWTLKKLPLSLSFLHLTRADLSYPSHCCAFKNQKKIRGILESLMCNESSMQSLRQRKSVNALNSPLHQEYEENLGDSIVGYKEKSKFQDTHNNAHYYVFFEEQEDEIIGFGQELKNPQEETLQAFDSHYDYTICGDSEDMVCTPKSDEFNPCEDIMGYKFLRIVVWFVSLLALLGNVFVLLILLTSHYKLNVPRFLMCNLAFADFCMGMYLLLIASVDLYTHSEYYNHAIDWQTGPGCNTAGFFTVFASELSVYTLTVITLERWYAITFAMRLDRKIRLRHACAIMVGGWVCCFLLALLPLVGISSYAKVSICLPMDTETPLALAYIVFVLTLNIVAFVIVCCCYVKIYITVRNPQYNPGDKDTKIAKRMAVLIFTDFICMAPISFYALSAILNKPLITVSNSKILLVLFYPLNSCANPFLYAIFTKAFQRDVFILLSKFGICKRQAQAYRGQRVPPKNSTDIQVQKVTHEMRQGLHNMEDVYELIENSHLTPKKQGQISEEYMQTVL
In short: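 TSHR-HEK293 cells were plated and held 18 h at 37C/5% CO2, then given compound plus Ro20-1724 and stimulated with TSH at 1.5 ng/mL final. After 30 min at room temperature, cAMP was detected with cAMP-d2/anti-cAMP-cryptate (1 h) by fluorescence.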

[10] = qHTS assay to identify small molecule agonists of the estrogen receptor alpha (ER-alpha) signaling pathway in the presence of an antagonist - cell viability counter screen (AID 1259386; active = well fitted curve in the direction sought with a large enough effect in the repeat runs; an effect the other way counts as inactive or inconclusive;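 note: series mostly up to about 92 µM; cells exposed to compounds for 22 h at 37 °C before the viability read; nearly all actives have a fitted effect of over 30% in size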)
In short: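 Viability counter screen using VM7Luc4E2 (full-length ER-alpha, four ERE-luciferase). The cells were treated with compounds alongside ICI-182,780 10.0nM for 22hr, and live-cell protease fluorescence was quantified with CellTiter-Fluor.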

[11] = target: Progesterone receptor (Homo sapiens) (UniProt P06401); test: qHTS assay to identify small molecule agonists of the progesterone receptor (PR) signaling pathway (AID 1346784); note: nearly all actives have a fitted effect of over 30% in size
Sequence of Progesterone receptor (Homo sapiens) (P06401 whole entry, looked up): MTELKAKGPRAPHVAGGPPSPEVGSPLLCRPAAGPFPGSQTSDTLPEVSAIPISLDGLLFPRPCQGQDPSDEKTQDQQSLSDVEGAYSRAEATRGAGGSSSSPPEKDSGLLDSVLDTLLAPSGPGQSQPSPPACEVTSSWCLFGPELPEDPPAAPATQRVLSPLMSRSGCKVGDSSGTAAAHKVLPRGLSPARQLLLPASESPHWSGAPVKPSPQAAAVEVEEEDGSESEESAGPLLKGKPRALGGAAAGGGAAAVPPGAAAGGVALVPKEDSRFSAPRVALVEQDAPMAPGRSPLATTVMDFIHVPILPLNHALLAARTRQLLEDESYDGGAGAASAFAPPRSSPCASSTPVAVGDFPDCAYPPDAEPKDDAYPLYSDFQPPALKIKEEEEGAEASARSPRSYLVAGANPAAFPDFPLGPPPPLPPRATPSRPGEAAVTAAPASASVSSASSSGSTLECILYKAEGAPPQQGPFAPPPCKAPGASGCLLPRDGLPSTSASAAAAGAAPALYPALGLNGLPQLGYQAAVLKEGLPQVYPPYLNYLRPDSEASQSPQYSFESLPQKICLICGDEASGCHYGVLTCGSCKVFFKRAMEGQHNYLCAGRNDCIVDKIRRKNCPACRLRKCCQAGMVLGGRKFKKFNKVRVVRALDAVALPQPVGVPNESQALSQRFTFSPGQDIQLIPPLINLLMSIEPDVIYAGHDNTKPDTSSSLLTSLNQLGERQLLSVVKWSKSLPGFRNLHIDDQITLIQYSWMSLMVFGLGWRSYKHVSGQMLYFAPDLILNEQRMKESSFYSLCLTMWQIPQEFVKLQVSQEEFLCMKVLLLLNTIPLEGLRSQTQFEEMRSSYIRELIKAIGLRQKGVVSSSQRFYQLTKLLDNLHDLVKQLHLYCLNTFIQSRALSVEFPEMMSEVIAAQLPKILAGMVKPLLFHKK
In short: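 PR-UAS-bla HEK 293T cells (beta-lactamase reporter under UAS) in 2% charcoal-stripped FBS, dosed with 23 nL compound after 6 hr, incubated 16hr at 37C. LiveBLAzer B/G FRET substrate added, fluorescence read after 2 hours.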

[12] = target: Progesterone receptor (Homo sapiens) (UniProt P06401); test: qHTS assay to identify small molecule antagonists of the progesterone receptor (PR) signaling pathway (AID 1346795; active = well fitted inhibition curve with a large enough effect in the signal ratio in the repeat runs, not every such curve was filed as active; the % refers to the signal ratio)
In short: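 PR-UAS-bla HEK293T cells with beta-lactamase reporter under UAS control, in 2% charcoal-stripped FBS, treated with compounds plus 1 nM promegestone (R5020, final) for 16 hr at 37C. Read-out: FRET beta-lactamase substrate fluorescence after 2 hr at room temperature.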

[13] = qHTS assay to identify small molecule antagonists of the progesterone receptor (PR) signaling pathway - cell viability counter screen (AID 1346798; active = well fitted curve in the direction sought with a large enough effect in the repeat runs; an effect the other way counts as inactive or inconclusive; note: series mostly up to about 92 µM; nearly all actives have a fitted effect of over 50% in size)
In short: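 PR-UAS-bla HEK293T cells, 3,000/well in 2% charcoal-stripped FBS medium, dosed with compounds plus R5020 agonist and incubated 16 h at 37C. Viability then measured in the same wells by CellTiter-Glo luminescence after 30 min at RT.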

[14] = qHTS assay to identify small molecule agonists of the progesterone receptor (PR) signaling pathway - cell viability counter screen (AID 1346799); note: nearly all actives have a fitted effect of over 45% in size
In short: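 Counter screen in the PR-UAS-bla HEK293T wells (2% charcoal-stripped FBS, 16 h compound exposure at 37 C) after the bla read. CellTiter-Glo added, 30 min at room temperature, luminescence read as cell viability.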

[15] = qHTS assay to identify small molecule antagonists of the TGF-beta/Smad signaling pathway - cell viability counter screen (AID 1346824; active = well fitted curve in the direction sought with a large enough effect in the repeat runs; an effect the other way counts as inactive or inconclusive; note: nearly all actives have a fitted effect of over 50% in size)
In short: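 SBE-bla HEK 293T cells were plated overnight at 37 C, then given compounds in DMSO plus TGF-beta1 (added as 0.25 ng/mL solution) for 5 hr. After the bla read, CellTiter-Glo was added to the same wells and luminescence read after 30 min at room temperature.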

[16] = qHTS assay to identify small molecule agonists of the TGF-beta/Smad signaling pathway - cell viability counter screen (AID 1346829; active = well fitted curve in the direction sought with a large enough effect in the repeat runs; an effect the other way counts as inactive or inconclusive; note: top concentration of the series differs between compounds; nearly all actives have a fitted effect of over 45% in size)
In short: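 In parallel with the Smad reporter read, viability of HEK 293T cells stably carrying SBE-bla is quantified by ATP luminescence following 5 hr compound treatment.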

[17] = qHTS assay to identify small molecule agonists of the TGF-beta/Smad signaling pathway (AID 1346859; active = well fitted activation curve with a large enough effect in the signal ratio in the repeat runs, not every such curve was filed as active; the % refers to the signal ratio; note: series mostly up to about 77 µM)
In short: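 SBE-bla HEK293T cells plated overnight, then compound exposure for 5 h at 37 C. Beta-lactamase reporter read with LiveBLAzer B/G FRET substrate after 2 h at room temperature, fluorescence at 405 nm excitation, 460/530 nm emission.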

[18] = target: Thyrotropin-releasing hormone receptor (Homo sapiens) (UniProt P34981); test: qHTS assay to identify small molecule antagonists of the thyrotropin-releasing hormone receptor (TRHR) signaling pathway (AID 1346877; active = well fitted inhibition curve with a large enough effect in the repeat runs, not every such curve was filed as active; note: series mostly up to about 51 µM)
Sequence of Thyrotropin-releasing hormone receptor (Homo sapiens) (P34981 whole entry, looked up): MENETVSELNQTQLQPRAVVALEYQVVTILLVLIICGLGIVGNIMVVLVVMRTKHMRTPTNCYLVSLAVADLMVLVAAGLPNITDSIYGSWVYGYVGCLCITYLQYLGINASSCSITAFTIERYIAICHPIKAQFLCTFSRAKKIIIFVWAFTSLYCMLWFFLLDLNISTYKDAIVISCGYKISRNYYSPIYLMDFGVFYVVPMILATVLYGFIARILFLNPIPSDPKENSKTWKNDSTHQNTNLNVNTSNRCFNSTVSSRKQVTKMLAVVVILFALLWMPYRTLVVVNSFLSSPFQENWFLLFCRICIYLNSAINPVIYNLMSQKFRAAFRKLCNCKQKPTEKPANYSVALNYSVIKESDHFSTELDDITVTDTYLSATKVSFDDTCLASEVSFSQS
In short: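 Following an 18 h incubation at 37 °C and a 2 h calcium dye load, TRHR-HEK293 cells were exposed to compound (5 min, room temperature) and challenged with TRH, 1 nM final.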

[19] = target: Estrogen receptor (Homo sapiens) (UniProt P03372); test: qHTS assay to identify small molecule agonists of the estrogen receptor alpha (ER-alpha) signaling pathway in the presence of an antagonist (AID 1259383); note: top concentration of the series differs between compounds; nearly all actives have a fitted effect of over 15% in size
Sequence of Estrogen receptor (Homo sapiens) (P03372 whole entry, looked up): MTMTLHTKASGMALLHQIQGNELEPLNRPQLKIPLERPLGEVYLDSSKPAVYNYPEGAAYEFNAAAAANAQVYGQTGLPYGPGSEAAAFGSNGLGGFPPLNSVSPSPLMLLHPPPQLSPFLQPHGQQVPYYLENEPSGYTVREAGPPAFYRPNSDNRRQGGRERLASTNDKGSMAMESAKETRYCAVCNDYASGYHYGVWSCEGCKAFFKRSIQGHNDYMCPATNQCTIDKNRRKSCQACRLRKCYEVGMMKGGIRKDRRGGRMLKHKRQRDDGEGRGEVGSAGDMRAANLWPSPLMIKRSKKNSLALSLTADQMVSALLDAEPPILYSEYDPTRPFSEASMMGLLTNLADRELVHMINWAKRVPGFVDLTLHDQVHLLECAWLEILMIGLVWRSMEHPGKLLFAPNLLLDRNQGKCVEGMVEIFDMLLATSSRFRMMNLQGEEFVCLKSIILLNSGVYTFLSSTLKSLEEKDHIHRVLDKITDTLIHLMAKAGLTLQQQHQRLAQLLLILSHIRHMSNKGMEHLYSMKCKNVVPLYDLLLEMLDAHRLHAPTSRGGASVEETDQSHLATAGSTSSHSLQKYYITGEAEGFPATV
In short: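 Stably transfected VM7Luc4E2 reporter cells, kept 5 days in charcoal-stripped serum, received ICI-182,780 at 10.0nM final before compound addition. Following 22hr incubation at 37C and 5% CO2, luciferase signal was read by luminescence.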

Measured: Potency

O=c1[nH]c2ccccc2c(=O)n1CCCl
inactive: [1] | [2] | [3] | [4] | [5] | [6] | [7] | [8] | [9] | [10] | [11] | [12] | [13] | [14] | [15] | [16] | [17] | [18]

NCCN1CCNC1=O
inactive: [1] | [2] | [4] | [5] | [7] | [19] | [8] | [9] | [10] | [11] | [12] | [13] | [16] | [17]

CN1[C@@H]2CC[C@H]1CC(NC(=O)n1c(=O)[nH]c3ccccc31)C2 (stereo partly specified)
inactive: [1] | [2] | [3] | [5] | [6] | [7] | [19] | [10] | [11] | [12] | [13] | [14] | [15] | [16] | [17] | [18]

CCCCCC[C@@H](CCC)C(=O)O
inactive: [1] | [2] | [3] | [4] | [7] | [19] | [8] | [9] | [10] | [11] | [12] | [13] | [15] | [16] | [17] | [18]

C=C(C)C(=O)OCCC(C)OC(=O)C(=C)C (stereo unspecified)
inactive: [1] | [2] | [4] | [5] | [7] | [19] | [8] | [9] | [10] | [11] | [12] | [13] | [14] | [15] | [16] | [17] | [18]

CC(=O)CCc1ccc(O)cc1
inactive: [1] | [2] | [3] | [5] | [7] | [19] | [8] | [9] | [10] | [12] | [13] | [14] | [16] | [17] | [18]

NC(=O)c1ncn([C@@H]2O[C@H](CO)[C@@H](O)[C@H]2O)c1N
inactive: [1] | [2] | [4] | [5] | [7] | [19] | [8] | [9] | [10] | [11] | [12] | [13] | [14] | [17] | [18]

NC(=O)c1c(Cl)cccc1Cl
inactive: [1] | [2] | [4] | [5] | [7] | [19] | [8] | [9] | [10] | [11] | [13] | [14] | [16] | [17] | [18]
